High-throughput results deposited in PubChem by National Center for Advancing Translational Sciences (NCATS).
FUS suppressor: qHTS for Suppressors of FUS Proteinopathy: Primary screen using FUS-linked yeast assay. S. cerevisiae FUS-expressing, growth rescue, OD600, 24 h. Potency, µM (doses to about 76.6 µM), usual class: activators. hit rate 0.24% among 390,000; also: nearly all actives have a fitted effect of over 55% in size
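Yeast expressing FUS under galactose induction, OD 0.005 in 2% galactose medium; compounds in a dilution series, 24 h at 30C. Growth rescue by absorbance at 600 nm; CP55940 positive control, DMSO negative.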
TDP-43 yeast inh: qHTS of TDP-43 Inhibitors; TDP-43 expressing yeast growth rescue, BacTiter-Glo, 24 h; Potency, µM (top dose mostly 46.1 µM), usual class: activators; hit rate 1.8% among 410,000; also: nearly all actives have a fitted effect of over 50% in size
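Galactose-induced TDP-43 yeast, OD600=0.02, compound pinned; 24 hr, 30 deg C; BacTiter-Glo luminescence for growth. Inhibitors of TDP-43 toxicity read as activators.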
Abeta yeast res: qHTS for compounds that reverse cellular toxicity of Amyloid beta (A-beta) peptide in yeast: Primary Screen; yeast expressing A-beta42, growth rescue, OD600, 48 h; response scale: 0% DMSO, 100% iron-clioquinol control; Potency, µM (titrated, usually from 46.1 µM), hits mostly activators; hit rate 0.063% among 410,000; also: nearly all actives have a fitted effect of over 55% in size
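Yeast A-beta toxicity model in growth medium with pinned compounds, 48 h at 30 C; growth read as absorbance at 600 nm. Normalized to FeCl3/clioquinol equimolar mix (positive) and DMSO (negative).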
TSG101-PTAP inh: qHTS Assay for Iinhibitors of HIV-1 Budding by Blocking the Interaction of PTAP/TSG101; Potency, µM (highest dose often 115 µM), most hits filed as inhibitors; 340,000 tested, under 10 active; Fluorescence polarization, FITC-PTAP peptide / Tsg101 binding; Tumor susceptibility gene 101 protein (Homo sapiens), Q99816; active = well fitted inhibition curve with a large enough effect in the main read-out, with a control signal flat, not every such curve was filed as active; inconclusive = small, poorly fitted or top-dose-only effect, or effect the other way, or a change in a side signal; inactive = no such curve, though single readings can be large or run the other way
Target sequence (Q99816 whole entry, looked up): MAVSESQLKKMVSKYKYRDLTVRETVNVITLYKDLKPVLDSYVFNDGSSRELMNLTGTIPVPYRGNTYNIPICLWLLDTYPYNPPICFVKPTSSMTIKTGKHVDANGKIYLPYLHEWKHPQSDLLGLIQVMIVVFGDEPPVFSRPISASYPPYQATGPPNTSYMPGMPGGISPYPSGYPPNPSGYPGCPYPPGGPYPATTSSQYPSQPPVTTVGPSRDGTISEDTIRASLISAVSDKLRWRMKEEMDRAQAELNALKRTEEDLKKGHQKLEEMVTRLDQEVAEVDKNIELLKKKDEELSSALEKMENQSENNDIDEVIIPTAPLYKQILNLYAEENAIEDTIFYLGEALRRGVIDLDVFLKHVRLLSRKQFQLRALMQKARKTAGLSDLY
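Fluorescence anisotropy tracks displacement of a FITC-tagged PTAP peptide (50 nM) from the Tsg101 binding domain (10 uM), following a 20 min room-temperature incubation at pH 7.5.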
aSyn rescue: qHTS of alpha-syn Inhibitors | Yeast expressing alpha-synuclein, growth rescue, BacTiter-Glo, 24 h | Potency, µM (titrated, usually from 46.1 µM), most hits filed as activators | hit rate 0.14% among 370,000; also: nearly all actives have a fitted effect of over 65% in size
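Rescue of yeast growth: cells expressing toxic alpha-synuclein, induced in galactose at OD600 0.02, incubated with compound 24 h at 30 C. ATP luminescence quantified growth; inhibitors of toxicity appear as activators.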
Of the large screens only hits and unclear results are named; the others gave an inactive call; ! = not active in a repeat. Sampled rows, rich in hits. Any-hit rate of the full collection: about 2.1%. Unless noted, calls follow the shape of the dose curve; as a rule, active = well fitted curve in the direction sought with a large enough effect; inconclusive = small, poorly fitted or top-dose-only effect, or another doubt; inactive = no such curve, though single readings can be large; an effect the other way counts as inactive or inconclusive.

COc1ccc(NC(=O)C(Cc2ccccc2)n2cccc2)cc1 (configuration not stated)	none
COC(=O)c1c(-c2ccc(OC)cc2)oc2ccccc12	none
Cn1cc(S(=O)(=O)N2CCCCCC2)cc1C(=O)N1CCN(c2ccccc2F)CC1	none (no result: TSG101-PTAP inh, aSyn rescue)
CC(=O)Nc1ccc(Nc2c(CCC(C)C)c(C)c(C#N)c3nc4ccccc4n23)cc1	none (no result: TSG101-PTAP inh, aSyn rescue)
COC(=O)N1C(=O)[C@](Cc2ccccc2)(c2ccccc2)N1C(=O)OC	TDP-43 yeast inh 17.8µM
O=C(COc1ccccc1C(=O)Nc1cccc(F)c1)Nc1ccc(Br)cc1	none (no result: FUS suppressor, TDP-43 yeast inh, Abeta yeast res, TSG101-PTAP inh)
O=C(NCc1cccc(Cl)c1)c1ccc(-n2ccnc2)c2ccoc12	none (no result: TSG101-PTAP inh)
Cc1ccccc1N1CCN(C(=O)C2CCC(=O)N(C3CCCC3)C2)CC1 (configuration not stated)	none
Cc1cccn2c(=O)c(C=O)c(Cl)nc12	TDP-43 yeast inh 10µM
S=C1N(c2ccccc2)C(c2ccc(Br)cc2)N2CCCN12 (configuration not stated)	TDP-43 yeast inh 12.6µM
C#CCOCCOCCOCCNc1nc(N2CCN(C(=O)CCCCCCCCCCNC(=O)[C@@H](CCSC)n3cc(CCO)nn3)CC2)nc(N2CCN(C(=O)CCCCCCCCCCNC(=O)[C@H]([C@@H](C)CC)n3cc(CCCCCN)nn3)CC2)n1	FUS suppressor inconclusive
COC(=O)[C@]12C[C@H](CC(=O)NCc3ccc(OC)c(OC)c3)C(=O)N(CCC3=CCCCC3)C1=C[C@H](C1CCCC1)O[C@@H]2C	FUS suppressor 14µM (no result: TDP-43 yeast inh, Abeta yeast res, TSG101-PTAP inh, aSyn rescue)
Cc1nc(-n2[nH]c3c(c2=O)CCCC3)[nH]c(=O)c1Cc1ccccc1	FUS suppressor inconclusive, TDP-43 yeast inh 10µM, Abeta yeast res inconclusive, aSyn rescue inconclusive
O=C1CN(C(=O)COc2ccc(Cl)cc2Cl)C(c2ccccc2)c2cc(F)ccc2N1 (configuration not stated)	FUS suppressor 31.6µM (no result: TSG101-PTAP inh, aSyn rescue)
O=c1c2ccccc2nnn1CSc1ccc2ccccc2n1	TDP-43 yeast inh 17.8µM, aSyn rescue inconclusive (no result: FUS suppressor)
O=C(N/N=C/c1sc(N2CCOCC2)nc1-c1ccccc1)c1ccccc1O	TDP-43 yeast inh 14µM
CC(O/N=C(\N)c1ccccc1)C(=O)Nc1cccc(C(F)(F)F)c1 (configuration not stated)	TDP-43 yeast inh 12.6µM
CCCCCCC(=O)c1c(C)[nH]c(C(=O)OCC)c1C	TDP-43 yeast inh 10µM
COc1ccccc1OC(C)C(=O)N1CCC(c2nc3ccccc3s2)CC1 (configuration not stated)	TDP-43 yeast inh 14µM (no result: TSG101-PTAP inh, aSyn rescue)
CCc1ccc(OC(C)C(=O)N2CCC(c3nc4ccccc4s3)CC2)cc1 (configuration not stated)	FUS suppressor inconclusive, TDP-43 yeast inh 16µM (no result: TSG101-PTAP inh, aSyn rescue)
Cc1ccc(N=Nc2ccc(O)c3ncccc23)cc1C	TDP-43 yeast inh 28.2µM, aSyn rescue inconclusive
Cc1ccc(C)c(CN2C(=O)c3ccccc3Sc3ccc(C(=O)NC4CCCC4)cc32)c1	none (no result: TSG101-PTAP inh, aSyn rescue)
Cc1ccc(S(=O)(=O)/N=C(/Nc2cccc(O)c2)c2ccccc2)cc1	none
CC1(C(=O)NCc2ccccc2)CN(S(C)(=O)=O)CC(=O)N1CCc1c[nH]c2ccccc12 (configuration not stated)	none (no result: TSG101-PTAP inh)
Cc1cccc2cc(CN(Cc3nnnn3Cc3ccco3)C3CCCC3)c3nnnn3c12	TDP-43 yeast inh 7.1µM, aSyn rescue inconclusive
O=C(C1CCCN(S(=O)(=O)c2cccc3nonc23)C1)N1CCN(c2ccccc2Cl)CC1 (configuration not stated)	TDP-43 yeast inh 35µM
O=C(Nc1nc(-c2ccc(Br)cc2)ns1)c1ccccc1F	none (no result: TSG101-PTAP inh, aSyn rescue)
O=C(Nc1ccccc1Cl)C1C(c2ccccc2)C1(Cl)Cl (configuration not stated)	TDP-43 yeast inh 12.6µM
COc1ccc([C@@H]2[C@@H]3C(=O)N(C(C)(C)C)C(=O)[C@@H]3[C@]3(Cc4ccccc4)C(=O)N(c4cccc(Cl)c4)C(=O)N23)cc1	FUS suppressor 28.2µM
CCCCC[C@@H]1[C@H]2[C@H]3C(=O)N(c4ccccc4)C(=O)[C@H]3CC(=O)[C@H]2[C@H](c2ccccc2)N1S(=O)(=O)c1ccc(C)cc1	FUS suppressor inconclusive (no result: TSG101-PTAP inh)
O=C(NCc1ccc(F)cc1)c1cc(C2CCCN(C(=O)C3CCCCC3)C2)on1 (configuration not stated)	TDP-43 yeast inh inconclusive (no result: TSG101-PTAP inh)
COC(=O)[C@]12C[C@H](CC(=O)N3CCSCC3)C(=O)N(Cc3ccco3)C1=C[C@H](C(C)C)O[C@@H]2C1CC1	none (no result: TDP-43 yeast inh, Abeta yeast res, TSG101-PTAP inh, aSyn rescue)
Cc1ccc(C)c(NC(=O)Cn2c(=O)nc(-c3ccccc3)c3ccccc32)c1	none (no result: TSG101-PTAP inh, aSyn rescue)
C#CCOCCOCCOCCNc1nc(N2CCN(C(=O)CCCCCCCCCCNC(=O)[C@H](CCC(=O)O)n3cc(CCCCCN)nn3)CC2)nc(N2CCN(C(=O)CCCCCCCCCCNC(=O)[C@@H]([C@H](C)O)n3cc(C)nn3)CC2)n1	FUS suppressor 13µM
CN(C1CCCCC1)S(=O)(=O)c1ccc2c(c1)c(=O)c(C(=O)N1CCN(c3ccccc3)CC1)cn2C	none (no result: TSG101-PTAP inh, aSyn rescue)
O=C(CN1CCCc2ccccc21)NCc1ccc(Cl)cc1	none (no result: TDP-43 yeast inh, Abeta yeast res, TSG101-PTAP inh, aSyn rescue)
COCc1nnc(NC(=O)c2ccc(S(=O)(=O)N3CCCc4ccccc43)cc2)o1	FUS suppressor inconclusive, TDP-43 yeast inh inconclusive, aSyn rescue inconclusive
CCOc1cc(/C=N/Nc2cc(C)nc(-n3nc(C)cc3C)n2)ccc1O	none
Cc1ccc(S(=O)(=O)c2c(N)n(Cc3ccco3)c3nc4ccccc4nc23)cc1	FUS suppressor 22µM
CCc1ccccc1NC(=O)c1ccc(F)c(S(=O)(=O)N2CCN(c3ccccc3OC)CC2)c1	FUS suppressor inconclusive, Abeta yeast res 8.91µM (no result: TSG101-PTAP inh, aSyn rescue)
CC(Oc1cccc(Cl)c1)C(=O)Nc1ccc([N+](=O)[O-])cn1 (configuration not stated)	TDP-43 yeast inh 12.6µM (no result: FUS suppressor)
O=C(Nc1nc(-c2ccccc2)ns1)c1cccs1	none
COc1cccc(-c2cc(C(=O)N3CCCc4ccccc43)no2)c1	none
Cn1nc(C(=O)NCC2COc3ccccc3O2)c2ccccc2c1=O (configuration not stated)	TDP-43 yeast inh 20µM
CCOc1ccc(C(=O)NCc2nc(-c3ccc(Cl)cc3)no2)cc1OCC	none (no result: TSG101-PTAP inh, aSyn rescue)
Cc1ccccc1S(=O)(=O)NC(=O)C1(C)CCN1C(=O)CCc1cccs1 (configuration not stated)	none (no result: TSG101-PTAP inh)
CCN(CC)c1nc(C(N)=O)cc(-c2ccccc2)n1	aSyn rescue 20µM
COc1ccc(OCCN2CCC(C(=O)NC(c3ccc(F)cc3)c3ncccc3C)CC2)cc1 (configuration not stated)	none (no result: TSG101-PTAP inh)
CC(=O)N1c2ccccc2C(=O)C1N1CCN(c2ccc(F)cc2)CC1 (configuration not stated)	TDP-43 yeast inh inconclusive (no result: TSG101-PTAP inh, aSyn rescue)
Cc1ccc(CNc2ncnc3c2nnn3C)cc1	TDP-43 yeast inh inconclusive (no result: TSG101-PTAP inh, aSyn rescue)
O=C(CSC1=NNC(c2ccccn2)S1)Nc1ccccc1 (configuration not stated)	TDP-43 yeast inh 13µM, Abeta yeast res inconclusive
